# Compound activity: PubChem BioAssay, National Center for Advancing Translational Sciences (NCATS)
# An excerpt weighted towards active compounds, which were near 5.7% of everything screened.
# ClpP mod – qHTS Assay for Activators of ClpP | AID 651965, 2013 | Potency, µM (top dose mostly 57.5 µM), inactives show top-dose activity change, negative = active | purified B. subtilis ClpP, FRET peptide cleavage, 20 min | hit rate 1.9% among 340,000; active = well fitted falling curve with a large enough effect; inconclusive = small, poorly fitted or top-dose-only effect; inactive = no such curve, though single readings can be large or run the other way; also: potency is read from the fitted curve at half-maximal effect; the source files actives as falling curves though it sought activators and does not explain the sign; nearly all actives have a fitted effect of over 65% in size
# Target sequence (P80244 whole entry, looked up): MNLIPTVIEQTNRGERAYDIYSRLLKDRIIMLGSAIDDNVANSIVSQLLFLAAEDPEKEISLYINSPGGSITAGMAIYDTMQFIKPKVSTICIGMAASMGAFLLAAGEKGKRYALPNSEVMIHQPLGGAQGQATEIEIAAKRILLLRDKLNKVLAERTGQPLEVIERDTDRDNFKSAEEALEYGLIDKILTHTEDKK
#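 FRET quenching reversal measured ClpP activation: 10 microg/mL B. subtilis ClpP at pH 8 with the FRET-FV decapeptide, read at 430 nm after 320 nm excitation. The 20-min minus 0-min signal was scaled between DMSO/no-enzyme wells and ADEP (5.8 microM final).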
# HEK293 tox – cytotoxic in the GLP-1 receptor inverse agonist counter-screen; HEK293 cAMP-luciferase reporter cells, luminescence, 24 h; Potency, µM (titrated, usually from 38.3 µM), inactives show at the top dose activity change, negative = inhibition, actives largely listed as inhibitors; hit rate 0.13% among 410,000;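 also: loss of luciferase light is scored as toxicity; potency is read from the fitted curve at half-maximal effect; % is scaled to controls: 0 for no effect and ±100 for the full control effect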
#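 A 23 nL compound transfer followed 12 hours of cell culture at 37 deg C; exposure then lasted 24 hr. Luciferase assay detection reagent was dispensed and plates read for luminescence after a 12 min room-temperature wait.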
# DRD3 agonist – D3 dopamine receptor (human) agonism | D3R DiscoveRx beta-arrestin cells, luminescence, 90 min | max activation, % | hit rate 0.58% among 410,000; in the data active = max activation above about 30%; also: 0% is about no effect
#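 Agonist mode: compounds and dopamine controls were applied to plated cells for 90 min at 37 degrees C after an overnight attachment at 1500 cells/well. Luminescent read-out followed 30 - 60 minutes at room temperature with DiscoveRx detection reagent.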
# GLP1R inv ag – acts as inverse agonist at human GLP-1 receptor; P43220; HEK293 GLP-1R CRE-luciferase, luminescence, 24 h; GLP-1R form is constitutively active; Potency, µM (series often up to 38.3 µM), for inactives: at the highest dose activity change, negative = inhibition, actives largely listed as inhibitors; hit rate 1.6% among 410,000; AID 624417; also: potency is read from the fitted curve at half-maximal effect; % is scaled to controls: 0 for no effect and ±100 for the full control effect; nearly all actives have a fitted effect of over 55% in size
#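 Stable HEK293 clone (constitutively active GLP-1R + cAMP-response luciferase); 200 cells/uL plated, 12 h pre-culture, compound 24 hr, 37 deg C/5% CO2; detection reagent 12 min RT; luminescence.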
# GLP-1R agonist – activates the human GLP-1 receptor; Potency, µM (top dose mostly 45.6 µM), inactives show at the top dose activation, actives largely listed as activators; hit rate 0.007% among 380,000; HEK293 GLP-1R CRE-luciferase, luminescence, 4-6 h; cells express a hypersensitive GLP-1R form; P43220; also: potency is read from the fitted curve at half-maximal effect; % of control where 0% means no effect
# D3 antag – antagonists of human D3 dopamine receptor. P35462. hit rate 2.5% among 360,000. D3R cells, DiscoveRx beta-arrestin luminescence, antagonist mode; active compounds read low. max response, negative = inhibition, %; in the data active = max response below about -50%; inconclusive = no clear call, values can overlap the other calls; also: % is scaled to controls: 0 for no effect and ±100 for the full control effect
#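 Cells expressing the human receptor were seeded at 1500 cells/well, incubated overnight at 37 degrees C in 5% CO2, then exposed to library compounds with dopamine controls for 90 minutes at 37 degrees C before luminescent detection.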
# Active calls of the source: *; u = inconclusive; x = no result given; ! = not confirmed by another sample. Unless noted, calls follow the shape of the dose curve; as a rule, active = well fitted curve in the direction sought with a large enough effect; inconclusive = small, poorly fitted or top-dose-only effect, or another doubt; inactive = no such curve, though single readings can be large; an effect the other way counts as inactive or inconclusive.
SMILES,ClpP mod,HEK293 tox,DRD3 agonist,GLP1R inv ag,GLP-1R agonist,D3 antag
c1ccc(-n2c(-c3ccco3)nnc2-c2ccco2)cc1,14µM*,-14%,1,10%,4%,9
CC(C)c1nnc(N2C(=O)c3oc4ccccc4c(=O)c3C2c2ccccc2F)s1 (stereo not given),0%,-8%,9,-2%,x,x
CCN(CC)CCOC(=O)c1ccc(NC(=O)c2nn(-c3ccc(C)cc3)c(=O)c3c2c2ccccc2n3C)cc1,-8%,0%,-15,0%,x,x
O=C(Cc1c[nH]c2ccccc12)NCc1ccc(Cl)cc1,0%,-8%,2,u,-2%,0
O=Cc1ccc(I)cc1,0%,x,x,x,x,x
COc1ccc(Cl)cc1NC(=O)CCN1CCN(Cc2ccccc2)CC1,0%,2%,-3,u,8%,u
CC(C(=O)NC1CCCC1)n1c(-c2ccccn2)nc2ccccc21 (stereo not given),4%,18%,-16,-28%,x,-27
COc1ccccc1CNC(=O)CCCn1c(=O)c2ccccc2n(CC(=O)Nc2c(C)cc(C)cc2C)c1=O,u,14%,-13,-1%,0%,x
CN=c1sc(C(=O)Nc2cccc(Cl)c2)cc(=O)n1C,3%,-8%,-8,-26%,2%,-51*
COc1ccc(N(Cc2ccccc2)C(=O)c2nc(S(C)(=O)=O)ncc2Cl)cc1,-5%,u,-27,10µM*,x,x
O=C(c1cccc(F)c1)N1CCCN(C(=O)c2cccc(F)c2)CC1,1%,12%,-4,39%,1%,23
O=C(O)CCC(=O)N1CCN(c2ccccn2)CC1,25µM*,5%,2,0%,-3%,0
O=C(C1CCN(Cc2ccc(Cl)cc2)CC1)N1CCN(C(c2ccccc2)c2ccccc2)CC1,-4%,u,-13,4µM*,-4%,-27
Cc1ccc(C(=O)OCc2nnc(-c3ccccc3)o2)o1,-1%,-15%,-3,-11%,6%,u
Cc1ccc(S(=O)(=O)N2CCN(C(=O)c3cc4c(s3)CCCC4)CC2)c(C)c1,-1%,-2%,-2,-14%,-2%,0
Cc1ccc(-n2c(N)c(S(=O)(=O)c3ccccc3)c3nc4ccccc4nc32)cc1,x,13%,-9,-2%,9%,-13
CN(CCc1ccccc1)C(=O)c1cccc(NC(=O)Cc2cccc(NC(=O)C3CCCN(C(=O)C4CCCC4)C3)c2)c1 (stereo not given),-1%,-2%,16,u,-1%,11
Cc1ccc(S(=O)(=O)N2CCC(C)CC2)cc1,0%,11%,8,-3%,-5%,4
Cc1c(C)n(Cc2ccccc2)c2ccc(C(=O)NCc3ccc(OC(C)C)cc3)cc12,18µM*,18%,-22,u,x,x
Oc1cnc2ccccc2c1CN1CCOCC1,20µM*,7%,-3,-2%,-7%,-77*
COc1ccc(C)cc1NC(=O)CN1CCN(c2ccccc2F)CC1,-3%,20%,-9,u,8%,-70*
COc1ccc(Cn2c(C)nc3c(c2=O)c2nc4ccccc4nc2n3Cc2ccco2)cc1,u,-3%,5,61%,-2%,6
Cc1nc(NCc2ccco2)c2oc3ccccc3c2n1,14µM*,-13%,7,u,24%,48
CC(C)N(Cc1nc(-c2ccccc2)no1)C(=O)c1ccc(Cl)cc1,-2%,1%,1,11µM*,1%,-1
Cc1nc2ccccc2n1CCc1nc2c3ccccc3nc(SCc3cccc(F)c3)n2n1,-1%,2%,5,1%,x,x
COc1ccc(OCCN2CCN(C(=O)c3ccc(OC(F)F)c(OC)c3)CC2)cc1,x,-4%,123*,u,13%,14
